Shiga inhibitor: Shiga toxin inhibition | Vero cells, Shiga toxin protein synthesis inhibition reporter | actives 9.2% (n = 290,000) | inhibition, % at 38.7 µM; in the data active = inhibition mostly above about 28%, no sharp cut-off; inactive = mostly below about 43%; also: 0% is about no effect
Pf growth 48h: inhibits P. falciparum growth in the first generation, 48 h | P. falciparum luciferase growth in erythrocytes, 48 h | Potency, µM (titrated, usually from 28.7 µM), inactives show at the highest dose activity change, negative = inhibition, most hits filed as inhibitors | actives 5.9% (n = 310,000) | AID 504832; also: potency is read from the fitted curve at half-maximal effect; % is scaled to controls: 0 for no effect and ±100 for the full control effect
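Erythrocytes infected with P. falciparum carrying an integrated firefly luciferase reporter (2% hematocrit, 0.1% parasitemia final) were exposed to compounds in RPMI 1640 with 0.5% Albumax at 37 C, 5% CO2. Growth inhibition was scored as reduced luminescence.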
CHX counter: counter-screen for Shiga toxin inhibitors: cycloheximide protein synthesis inhibition; cell reporter, cycloheximide protein synthesis inhibition counterscreen; max response, %; actives 12% (n = 300,000); AID 2314; in the data active = max response mostly above about 13%, no sharp cut-off; inactive = mostly below about 14%; also: read at 38.3 µM for the half of the compounds with a filed dose; 0% is about no effect
Pf growth 96h: P. falciparum growth inhibition at 96 hours; P. falciparum luciferase reporter growth, 96 h; Potency, µM (doses to about 28.7 µM), for inactives: top-dose activity change, negative = inhibition, usual class: inhibitors; actives 6.9% (n = 320,000); AID 504834; also: potency is read from the fitted curve at half-maximal effect; % is scaled to controls: 0 for no effect and ±100 for the full control effect
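Erythrocytes infected with luciferase-expressing P. falciparum were dispensed at 2% hematocrit and 0.05% parasitemia (final), then incubated with compounds 96 hours at 37 C in 5% CO2. Luminescence after detection reagent addition reported growth.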
LmPK inhibitor: blocks Leishmania mexicana pyruvate kinase activity; Potency, µM (series often up to 57.5 µM), inactives show at the highest dose activity change, negative = inhibition, hits mostly inhibitors; actives 0.37% (n = 290,000); purified LmPK, Kinase-Glo ATP luminescence, 1 h; AID 1721; also: potency is read from the fitted curve at half-maximal effect; % is scaled to controls: 0 for no effect and ±100 for the full control effect
Target sequence (Q27686 whole entry, looked up): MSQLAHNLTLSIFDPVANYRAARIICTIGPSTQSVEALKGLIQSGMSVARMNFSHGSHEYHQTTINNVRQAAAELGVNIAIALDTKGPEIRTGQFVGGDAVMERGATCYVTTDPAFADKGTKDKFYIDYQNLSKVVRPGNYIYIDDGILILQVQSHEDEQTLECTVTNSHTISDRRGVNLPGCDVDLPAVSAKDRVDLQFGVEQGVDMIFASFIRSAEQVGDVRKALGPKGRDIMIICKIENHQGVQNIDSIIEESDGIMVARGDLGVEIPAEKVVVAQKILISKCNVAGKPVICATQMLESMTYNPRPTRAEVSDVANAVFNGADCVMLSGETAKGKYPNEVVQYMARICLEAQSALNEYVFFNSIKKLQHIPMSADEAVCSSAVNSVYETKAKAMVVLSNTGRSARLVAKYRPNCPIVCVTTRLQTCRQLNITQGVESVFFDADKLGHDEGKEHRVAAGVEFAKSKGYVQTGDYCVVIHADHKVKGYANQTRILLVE
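qHTS format; LmPK 0.1 nM; substrates PEP 0.5 mM and ADP 0.1 mM. One-hour room-temperature incubation, then coupled luciferase luminescence; 0.5 nM enzyme wells mark activation.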
* hit, by the source's call; i = inactive; ? = inconclusive; . = not tested or not shown. Most compounds without a hit are left out; they make up all but 22% or so of the library. Unless noted, calls follow the shape of the dose curve; as a rule, active = well fitted inhibition curve with a large enough effect; inconclusive = small, poorly fitted or top-dose-only effect, or another doubt; inactive = no such curve, though single readings can be large or run the other way.

SMILES	Shiga inhibitor	Pf growth 48h	CHX counter	Pf growth 96h	LmPK inhibitor
CCCC(=O)c1ccc(N2CCN(C(=O)c3cccs3)CC2)c(F)c1	30	0%	10	-5%	-3%
Fc1ccc(-c2nc(-c3cccs3)[nH]c2-c2ccc(F)cc2)cc1	9	?	-2	?	2%
Cc1nc(NC(=O)CSC2=NCCS2)sc1C(=O)N(C)C	-15	?	9	?	-7%
CC(=O)Nc1cccc(CP(=O)(c2ccccc2)c2ccccc2)c1	15	-4%	-2	-7%	-3%
C/C(=N/N=C(/N)SCc1ccccc1)C(C)(C)C	37	27%	27*	-14%	-1%
O=c1[nH]cnc2scc(-c3ccc(Br)cc3)c12	25	29%	11	?	-1%
CC(C)C(=O)N1CCN(c2ccc(NC(=O)c3cccs3)cc2Cl)CC1	25*	?	12	-1%	-5%
O=C(Nc1cc2c(cc1Br)OCCO2)c1cccnc1	66	33%	24*	-4%	-10%
CC1(C)CC(NC(=O)c2cccc(S(=O)(=O)N(Cc3ccccc3)c3ccccc3)c2)CC(C)(C)N1	.	10µM*	.	13µM*	.
COC(=O)C1=C(c2ccc3ccccc3c2)C[C@@H]2CC[C@H]1N2C(=O)NCC1CC1	.	3.3µM*	.	?	.
Cc1ccc(C)n1-c1cccc(C(=O)Nc2ccccc2)c1	37	?	18*	?	2%
COC(=O)c1ccc(Cn2cnc3c(cnn3-c3ccc(Cl)cc3)c2=O)o1	-11	6%	-4	2%	0%
COc1ccc(Oc2ccc(NC(=O)c3ccccc3C)cc2)cc1	-17	-1%	3	-21%	2%
CCOc1cc(N2CCOCC2)c(OCC)cc1NC(=O)CN1C(=O)C2C3C=CC(C3)C2C1=O (stereo not given)	-5	-4%	-1	?	-2%
O=C(C1CCN(c2nc(-c3ccccc3)nc3c2CCC3)CC1)N1CCC(O)CC1	-17	3.7µM*	-1	?	-9%
O=C(Nc1cccc(Cl)c1N1CCCCC1)c1ccc(N2CCOCC2)c([N+](=O)[O-])c1	-7	-16%	-1	6.6µM*	5%
CCCCNC(=S)NNC(=O)c1csc(C)c1	12	48%	8	45%	3%
CCC(=O)N1N=C(c2ccc(C)o2)CC1c1ccc(OC)cc1 (stereo not given)	18	20%	14	52%	1%
CC(NCC#Cc1ccccc1)C(O)c1ccccc1 (stereo not given)	-4	?	-3	?	0%
CC(C)c1ccc(/C=C(\NC(=O)c2ccccc2)C(=O)NCCCn2ccnc2)cc1	9	?	-4	-18%	-1%
O=C(COc1ccc(/C=N/NC(=O)c2ccccc2)cc1)Nc1ccc([N+](=O)[O-])cc1	22	37%	-2	32%	-3%
COc1ccc(/C=C/C(=O)O/N=C(\N)c2ccccc2)cc1OC	28*	36%	36*	?	-3%
CCN(CC(=O)N1CCc2ccccc2C1)S(=O)(=O)c1ccc2ccccc2c1	-17	.	1	-15%	7%
O=C(NCCCN1CCCC1)c1ccc(Cn2c(=S)[nH]c3ccc(Br)cc3c2=O)cc1	20	13µM*	7	23%	-3%
COc1cccc(CC(=O)Nc2ccc3c(c2)CCC3)c1	35	38%	9	36%	3%
SMILES	Shiga inhibitor	Pf growth 48h	CHX counter	Pf growth 96h	LmPK inhibitor
Cn1cc(/C=C/c2cc[n+](C)cc2)c2cc(F)ccc21	-11	0.26µM*	18	0.13µM*	7%
OC1C2(Cc3ccccc3)CN3CCN(C2)CC1(Cc1ccccc1)C3 (stereo not given)	3	?	2	0.93µM*	-5%
COC(=O)C1NN=C(C(=O)c2ccc(Cl)cc2)C1c1ccc(OC)cc1 (stereo not given)	-13	-11%	-2	33%	1%
CCOCCCN(Cc1ccco1)S(=O)(=O)c1csc(C(N)=O)c1	3	20%	-2	13µM*	5%
COc1ccc(N2C(=O)[C@@H]3[C@H](C2=O)[C@H]2c4ccccc4C=CN2[C@@H]3C(C)=O)cc1	-5	-9%	-4	-10%	-16%
COC(=O)c1c(-c2ccncc2)csc1NC(=O)c1ccoc1C	66*	66%	21*	.	3%
N#CCSc1nccc(/C=C/c2ccccc2)n1	40*	20%	42*	?	2%
Cn1/c(=N\NC(=O)c2ccccc2Cl)sc2ccccc21	75*	178%	31*	?	0%
CN(c1ccccc1)S(=O)(=O)c1ccc(C(=O)Nc2nccs2)cc1	-8	.	-1	?	1%
N#C/C(=C\c1c(N2CCCCCC2)nc2ccccn2c1=O)C(N)=O	4	-2%	-2	-19%	5%
COc1ccc(C(CNC(=O)c2oc3ccc(OC)cc3c2C)N2CCCC2)cc1 (stereo not given)	.	8.3µM*	.	9.3µM*	.
COc1ccc(OCC(=O)NCCCCCCNC(=O)COc2ccc(OC)cc2)cc1	-4	-14%	-1	2.9µM*	-2%
COc1ccc(Nc2nccc(NCCO)n2)cc1	72*	.	41*	.	.
N#Cc1c(N2CCN(C(=O)c3ccccc3Cl)CC2)nc(-c2ccccc2)c2c1CCCC2	2	?	1	?	1%
CC(=O)Nc1ccc(/C=C2\Sc3ccccc3C2=O)cc1	25	12%	5	20%	-1%
Cc1c(C(=O)NN2CCCCC2)nn(-c2ccc(Cl)cc2Cl)c1-c1ccc(Cl)cc1	.	?	.	8.5µM*	.
COC(=O)C1=C(c2ccc(-c3ccccc3)c(F)c2)C[C@@H]2CC[C@H]1N2C(=O)NC1Cc2ccccc2C1	.	9.3µM*	.	?	.
NS(=O)(=O)c1ccc(N/N=C/c2cn(-c3ccccc3)nc2-c2cccs2)cc1	39*	0.19µM*	9.3*	0.066µM*	-2%
CCCCOC(=O)c1ccc(N/C(=N\S(=O)(=O)c2ccccc2)c2ccccc2)cc1	21	5%	-3	?	5%
Nc1nnc(-c2cc3c(ccc4ccccc43)oc2=O)s1	23	12%	6	27%	5%
CC(C)CN1CCC(=O)N([C@H](COc2ccccc2)c2ccccc2)CC1	-5	?	2	?	0%
CS(=O)(=O)c1ccccc1C(=O)Nc1cccc(-c2nc3ccccc3o2)c1	12	14%	23*	10%	13%
COCc1cc(C)n(CC(=O)Nc2cc(C)cc(C)c2)c(=O)c1C#N	-6	7%	3	7%	3%
NNc1nc(Nc2ccccc2)nc(N2CCCCC2)n1	-7	?	10	.	1%
CCCCn1c(=O)c(C(=O)Nc2ccccc2)c(O)c2ccccc21	-22	?	-2	13%	-1%

Compound activity (PubChem BioAssay)
